# Laboratory results: PubChem BioAssay
# A number with no mark means an inactive call. The source made the active and inactive calls. Cut-off read from the data, not from the text of the source, unless noted: active = inhibition above about 44%; inactive = the rest.
# Legend:
# [1] = StAR promoter reporter inhibitors, counter-screen for LRH-1 inverse agonist project, cell-based, luminescence, high throughput (AID 651611; in the data active = inhibition above about 28%); conditions: StAR promoter luciferase reporter counterscreen, at 3.6 µM, stronger effect = higher value
# [2] = biological target: Nuclear receptor subfamily 5 group A member 2 (Homo sapiens) (UniProt O00482); experiment: NR5A2 activity suppression in reporter cells – cell-based, luminescence, confirmation (AID 651613; in the data active = inhibition above about 42%;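 note: HEK293T cells co-transfected with LRH-1 and StAR promoter luciferase reporter; 0% = vehicle wells and 100% = parental cells lacking receptor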); conditions: cell-based LRH-1 luciferase reporter, inverse agonism; at 3.6 µM; stronger effect = higher value
# [3] = biological target: Steroidogenic factor 1 (Homo sapiens) (UniProt Q13285); experiment: inverse agonism at SF1 nuclear receptor – cell-based, luminescence, high throughput, counter-screen for LRH-1 inverse agonist project (AID 651614); conditions: cell-based SF1 luciferase reporter, at 3.6 µM, stronger effect = higher value;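 note: cells cotransfected with StAR promoter reporter and SF1 expression vector; 0% = vehicle on cells with receptor and 100% = vehicle on cells lacking receptor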
# [4] = compounds suppressing VP16-driven luciferase signal – cell-based, luminescence, high throughput, counter-screen for LRH-1 inverse agonist project (AID 651615; in the data active = inhibition above about 33%); conditions: Gal4-VP16 luciferase reporter cells, at 3.6 µM, stronger effect = higher value
# Chain of Nuclear receptor subfamily 5 group A member 2 (Homo sapiens) (O00482 whole entry, looked up): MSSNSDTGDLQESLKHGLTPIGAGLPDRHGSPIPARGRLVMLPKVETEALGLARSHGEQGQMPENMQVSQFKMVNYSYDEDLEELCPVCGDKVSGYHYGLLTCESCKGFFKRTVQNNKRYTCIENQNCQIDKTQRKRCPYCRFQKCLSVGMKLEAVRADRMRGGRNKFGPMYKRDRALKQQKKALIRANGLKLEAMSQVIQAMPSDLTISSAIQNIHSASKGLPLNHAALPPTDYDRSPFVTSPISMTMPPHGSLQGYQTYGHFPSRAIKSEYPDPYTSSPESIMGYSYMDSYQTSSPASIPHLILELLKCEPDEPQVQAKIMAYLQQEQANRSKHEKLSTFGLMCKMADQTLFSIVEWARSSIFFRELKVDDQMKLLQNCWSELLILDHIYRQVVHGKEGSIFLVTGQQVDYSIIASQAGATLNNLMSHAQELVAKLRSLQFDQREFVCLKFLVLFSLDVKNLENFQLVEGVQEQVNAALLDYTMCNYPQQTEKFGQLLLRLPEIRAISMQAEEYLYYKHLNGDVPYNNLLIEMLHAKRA
# Chain of Steroidogenic factor 1 (Homo sapiens) (Q13285 whole entry, looked up, the tested form may be a part): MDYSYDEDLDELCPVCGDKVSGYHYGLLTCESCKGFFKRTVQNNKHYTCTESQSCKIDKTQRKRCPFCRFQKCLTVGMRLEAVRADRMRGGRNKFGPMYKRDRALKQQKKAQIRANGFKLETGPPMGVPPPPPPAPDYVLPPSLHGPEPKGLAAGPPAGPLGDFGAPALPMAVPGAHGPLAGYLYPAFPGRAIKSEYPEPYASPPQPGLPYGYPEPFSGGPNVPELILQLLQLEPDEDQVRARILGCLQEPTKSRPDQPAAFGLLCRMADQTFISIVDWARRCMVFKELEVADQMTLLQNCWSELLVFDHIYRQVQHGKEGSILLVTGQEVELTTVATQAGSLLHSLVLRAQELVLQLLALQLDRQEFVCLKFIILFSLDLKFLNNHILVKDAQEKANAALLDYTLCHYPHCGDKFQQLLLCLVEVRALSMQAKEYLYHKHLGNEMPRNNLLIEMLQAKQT
Structure (SMILES),inhibition [1],inhibition [2],inhibition [3],inhibition [4]
CC(O)(c1cccnc1)c1nc(-c2cccc(C#N)c2)cs1 (stereo unspecified),5.87%,53.4% (active),54% (active),7.33%
COc1ccc(-c2nnnn2-c2ccccc2OC)cc1,8.71%,53.8% (active),54.3% (active),0.37%
COc1ccc(OC)c(C2=NS(=O)(=O)N(C)C(C(=O)Nc3ccc(C(C)=O)cc3)=C2)c1,4.76%,44.8% (active),45% (active),-9.42%
CCOc1ccc(NC(=O)CSc2nc3[nH]ncc3c(=O)[nH]2)cc1,8.84%,56.8% (active),43.5% (active),-6.78%
CC(C)C(=O)N1CCN(c2ccc(NC(=O)c3ccc([N+](=O)[O-])o3)cc2)CC1,8.38%,59.5% (active),60.5% (active),-4.74%
COc1c(/C=N/NC(N)=S)c(C)nn1-c1ccccc1,1.43%,39.5%,27.9%,-8.71%
CC(=O)C(C(C)=O)c1c(Cl)c(O)c(O)c2c(C(=O)c3ccccc3)coc12,73.1% (active),100% (active),92.8% (active),90.2% (active)
COC(=O)CNC(=O)c1nn(-c2cccc(OC)c2)c(=O)c2ccccc12,25%,35.9%,37.3%,-0.96%
COc1cc(C(=O)OCC(=O)Nc2ccc(N3CCOCC3)cc2)ccc1OCC(C)C,14.1%,54.5% (active),65.5% (active),-7.28%
